High-throughput results deposited in PubChem by ICCB-Longwood Screening Facility, Harvard Medical School.
AID504770: growth inhibitors of E. coli YBA685 in a screen for V. cholerae RctB (chromosome II replication) inhibitors. E. coli YBA685 rctB-dependent plasmid, OD600 growth, 3 h; hits give low values. z-score (concentration not given with the values). 130,000 tested, 0.27% active; in the data active = z-score below about -2, passing the limit was not always enough
Ba CapD inh: blocks the Bacillus anthracis CapD enzyme | purified CapD enzyme, fluorescence intensity read-out; hits give low values | z-score (concentration not given with the values) | 140,000 tested, 0.23% active; in the data active = z-score mostly below about -2.9, no sharp cut-off; inactive = mostly above about -1.9
Active calls of the source: *; nt = not tested or not shown. The list is not random: actives were taken first. Their share in the collection is about 0.36%.

SMILES	AID504770	Ba CapD inh
CCN(CCO)c1nc(NC2CCCCC2)c2cnn(C)c2n1	-2.1*	nt
CCOc1ccc(C(=O)NC(C(=O)Nc2ccc(S(=O)(=O)N(C)C)cc2)C(C)C)cc1 (configuration not stated)	-5*	nt
CCSc1ccc(SC#N)s1	-5.2*	nt
CCc1cc2c(=O)c(-c3ccc4c(c3)OCO4)c(C(F)(F)F)oc2c(CN(C)C)c1O	nt	-4*
O=C(COc1ncnc2sccc12)c1ccc(Cl)s1	1.4	nt
CN1CCN(C(c2ccccn2)c2cc(Cl)c3cccnc3c2O)CC1 (configuration not stated)	-0.55	-8.1*
Cc1nc2ccc(Cl)cc2cc1C(=O)O	-0.8	nt
Cc1cc2ncc(C(=O)/C=C/N(C)C)c(C)n2n1	0.25	-5.1*
O=C(Nc1nccs1)C1CCN(S(=O)(=O)c2cccnc2)CC1	-0.75	-0.38
CC1(C)CC(=O)C=C(Nc2ccccc2F)C1	-2.5*	nt
CCc1ccc2c(c1)S(=O)(=O)C(C(F)(F)F)CO2 (configuration not stated)	2.5	-6.6*
Cc1cccc(C2(c3cccc(C)c3)CC2C(=O)Nc2ccc(F)cc2)c1 (configuration not stated)	nt	-0.23
O=C(O)c1ccccc1O	1.4	-0.4
CN(C)[C@@H]1C(=O)C(C(N)=O)=C(O)[C@@]2(O)C(=O)C3=C(O)c4c(O)cccc4[C@@](C)(O)[C@H]3[C@H](O)[C@@H]12	-3.9*	0.05
CCOc1ccc(-c2cc(C(N)=O)on2)cc1	-0.25	-0.86
Cc1ccc(N2C(=O)C=CC2=O)cc1	-1.4	nt
O=C(/C=C/c1ccccc1)N1CCCCC1c1cccnc1 (configuration not stated)	0.1	-1
Cc1ccc2oc(=O)n(CC(=O)c3ccc(F)cc3)c2c1	0.25	0.12
CC(=O)Oc1ccc(N(C(C)=O)S(=O)(=O)c2cccs2)cc1	0.15	-2.7
O=C(c1ccc(F)cc1)N1N=C(c2cccs2)CC1c1ccccc1 (configuration not stated)	nt	0.52
COC(=O)C1=CN(N(C(C)=O)C(C)=O)C(=O)CC1	-0.95	-9.2*
CCOC(=O)c1ccc(Nc2ccc([N+](=O)[O-])cc2-c2nc3nc(-c4cc(C(C)(C)C)cc5c4CCC5(C)C)cn3[nH]c2=O)o1	nt	2.9
CC(=O)NNc1ccc2nc(C)sc2c1	-0.5	0.47
Cc1cc(C)n(CCCO)c(=O)c1C#N	-2.9*	nt
C=CCSc1nnc(NC(=O)C2C(C=C(Cl)Cl)C2(C)C)s1 (configuration not stated)	1.1	-1.8
SMILES	AID504770	Ba CapD inh
CN(C(=O)c1cccc(F)c1)C(C)(C)C	1.6	0.2
CNC1(C#N)CCCCC1	-0.4	nt
O=C1c2cccc3cccc(c23)C(=O)N1c1ccc2c(c1)OCO2	1.7	0.46
CCCn1c(SCC(=O)N2CCCC2)nnc1C(C)C	-3.1*	nt
CCN1CCN(C(c2cccs2)C(C)NC(=O)C(C)C)CC1 (configuration not stated)	-0.05	-5.4*
CCS(=O)(=O)c1ccc2nc(SCc3ccccc3Cl)oc2c1	nt	0.18
CNc1ccccc1C(N)=O	nt	75
CCN1CCN(C(c2cccs2)C(C)NC(=O)Cc2cccs2)CC1 (configuration not stated)	0.1	0.17
CC(=NCCc1ccc(F)cc1)C1=C(O)c2ccccc2C1=O	-0.3	-4.8*
COc1cccc(-c2cc(C(F)(F)F)nc(-n3cccn3)n2)c1	-0.9	-3.4*
N#CC(C#N)=C(N)/C(C#N)=C/c1ccc(-c2cccc(C(=O)O)c2)o1	-0.6	-4*
C=CCN(CC=C)C(=O)C[n+]1cccc(C(N)=O)c1	0.2	0.17
COc1ccc(NC(=O)NCCCN2CCCc3ccccc32)c(OC)c1	0.3	0.09
O=C(N/N=C/c1cccnc1)c1[nH]nc2c1CCc1ccccc1-2	-1.2	-0.22
CN(Cc1cccs1)C(=O)c1nc(-c2ccccc2)n(-c2ccccc2)n1	0.45	nt
O=C(c1ccc(N2CCc3ccccc32)s1)N1CCCCCC1	-0.5	74
Cc1cc2c(=O)n(Cc3ccco3)c(SCC(=O)N3CCc4ccccc4C3)nc2s1	2.2	0.055
CCOC(=O)c1sc2ncnc(N3CCc4ccccc4C3)c2c1C	-0.4	0.51
O=C1C=CC(=O)N1Cc1cccs1	-4.2*	-0.51
CCOC(=O)CC1NCCc2cc(OCC)c(OCC)cc21 (configuration not stated)	0.55	1.7
O=C(NN1S(=O)(=O)c2ccccc2S1(=O)=O)c1ccc(OCc2ccc(F)cc2)cc1	nt	-0.59
COC(=O)c1ccc2c(c1)NC(=O)c1ccccc1S2	-0.7	-0.025
Oc1ccc(CN2CCOCC2)c2cccnc12	-0.4	0.23
CCN(CC)C(=O)COc1ccc2ccc(=O)oc2c1	0.05	nt
CCOc1cc(/C=C2/SC(=S)N(CC(=O)O)C2=O)ccc1OCc1ccccc1	nt	-0.77
O=C(c1cccn1-c1nnc(N2CCCCC2)s1)N1CCCC1	1.6	-1.5
